From PubChem BioAssay (Tox21)
Results filed as inconclusive are left out. The source made the active and inactive calls. Unless noted, calls come from the whole dose curve; as a rule, active = well fitted curve in the direction sought with a large enough effect in the repeat runs; inconclusive = weak or mixed curves; inactive = no such curve, though single readings can be large; an effect the other way counts as inactive or inconclusive.

Key:
[1] = qHTS assay to identify small molecule antagonists of the estrogen related receptor signaling pathway with the pleiotropic PPARgamma coactivator (PGC) from Tox21 10K library - cell viability counter screen (AID 1224840; active = well fitted cell-killing curve with a large enough effect in the repeat runs, not every such curve was filed as active; note: nearly all actives have a fitted effect of over 40% in size)
Method in brief: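 PGC/ERR cells were seeded at 2,000 cells/well and left 6 hours at 37 C/5% CO2 before pin-tool addition of compounds in DMSO. After 17.5 hours at 37 C, CellTiter-Fluor was added and fluorescence read 30 minutes later.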

[2] = target: Thyrotropin receptor (Homo sapiens) (UniProt P16473); test: qHTS assay to identify small molecule agonists of the thyroid stimulating hormone receptor (TSHR) signaling pathway (AID 1224843; calls by dose curve; note: nearly all actives have a fitted effect of over 45% in size)
Method in brief: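 Steps: seed 800 TSHR-HEK293 cells per well; add test compound and hold 30 min at ambient temperature; dispense cAMP-d2 then anti-cAMP cryptate; incubate 1 h at ambient; measure fluorescence intensity.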

[3] = qHTS assay to identify small molecule agonists of H2AX (AID 1224845; active = well fitted activation curve with a large enough effect in the signal ratio in the repeat runs, not every such curve was filed as active; the % refers to the signal ratio)
Method in brief: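 Wild-type CHO-K1 cells, plated overnight, exposed 3hr at 37C to 15 concentrations (0.76% DMSO final). Lysed, then HTRF anti-pH2AX (S139) cryptate and anti-H2AX-d2 antibodies, 24 hr room temperature; 665/620 nm emission read.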

[4] = qHTS assay to identify small molecule agonists of the hypoxia (HIF-1) signaling pathway (AID 1224846; active = well fitted activation curve with a large enough effect in the signal ratio in the repeat runs, not every such curve was filed as active; the % refers to the signal ratio)
Method in brief: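 HRE-bla ME-180 cells (beta-lactamase reporter under hypoxia response element) were plated at 2,000 cells/well in medium with 0.5% dialyzed FBS, rested 5 hrs, then given compounds in DMSO for 17 hrs at 37C, 5% CO2. Reporter induction was read with CCF4-AM FRET substrate.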

[5] = qHTS assay to identify small molecule agonists of H2AX - cell viability counter screen (AID 1224847; calls by dose curve; note: top concentration of the series differs between compounds; nearly all actives have a fitted effect of over 30% in size)
Method in brief: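 After overnight plating of 1000 CHO-K1 cells per well, a 15-concentration compound series was applied for 3 hr at 37C. Luminescence from CellTiter-Glo, read following 30 min at room temperature, reflected cell viability.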

[6] = qHTS RealTime-Glo MT Cell Viability Assay in HepG2 cells - 24 hour (AID 1224867); note: nearly all actives have a fitted effect of over 50% in size
Method in brief: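 Compound treatment began 5 h after plating HepG2 cells (600/well) with NanoLuc luciferase and prosubstrate. Plates stayed at 37 C for 40 h; luminescence was captured at six time points, 0 h through 40 h.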

[7] = qHTS RealTime-Glo MT Cell Viability Assay in HEK293 cells - 32 hour (AID 1224868); note: top concentration of the series differs between compounds; nearly all actives have a fitted effect of over 50% in size
Method in brief: (§1)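 Quantitative high-throughput screen of the Tox21 10K library in HEK293: cells and RealTime-Glo reagents plated together, compound added at 5 h, luminescence monitored through 40 h at 37 C.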

[8] = qHTS RealTime-Glo MT Cell Viability Assay in HepG2 cells - 40 hour (AID 1224870); note: nearly all actives have a fitted effect of over 50% in size
Method in brief: (§2)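 HepG2 cells (600/well) mixed with RealTime-Glo MT reagent, settled 5 h at 37 C/5% CO2 before compound addition. Nonlytic NanoLuc luminescence from viable-cell prosubstrate reduction read repeatedly during 40 h treatment at 37 C.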

[9] = A CellTox Green Cytotoxicity Assay to monitor cytotoxicity in HEK293 cells - 40 hour (AID 1224871); note: nearly all actives have a fitted effect of over 45% in size
Method in brief: (§3)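 HEK293 cells premixed with CellTox Green dye were seeded at 600 cells/well and left 5 h at 37 C/5% CO2 before pin transfer of 23 nL compound in DMSO. Fluorescence from dye bound to dead-cell DNA was read during 40 h treatment.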

[10] = qHTS RealTime-Glo MT Cell Viability Assay in HEK293 cells - 16 hour (AID 1224872); note: top concentration of the series differs between compounds; nearly all actives have a fitted effect of over 50% in size
Method in brief: as §1

[11] = qHTS RealTime-Glo MT Cell Viability Assay in HepG2 cells - 8 hour (AID 1224873); note: nearly all actives have a fitted effect of over 55% in size
Method in brief: as §2

[12] = qHTS RealTime-Glo MT Cell Viability Assay in HEK293 cells - 40 hour (AID 1224874); settings: RealTime-Glo luminescence; max response: hits give low values; note: nearly all actives have a fitted effect of over 50% in size
Method in brief: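 HEK293 cells mixed with RealTime-Glo reagents (NanoLuc plus cell-permeant prosubstrate) at 600 cells/well, preincubated 5 h at 37 C/5% CO2, then given 23 nL compound in DMSO. Nonlytic luminescence from viable cells was read at 0, 8, 16, 24, 32 and 40 h.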

[13] = A CellTox Green Cytotoxicity Assay to monitor cytotoxicity in HEK293 cells - 24 hour (AID 1224875); note: series mostly up to about 77 µM; nearly all actives have a fitted effect of over 45% in size
Method in brief: as §3

[14] = A CellTox Green Cytotoxicity Assay to monitor cytotoxicity in HEK293 cells - 0 hour (AID 1224869); note: nearly all actives have a fitted effect of over 50% in size
Method in brief: as §3

[15] = qHTS assay to identify small molecule agonists of the hypoxia (HIF-1) signaling pathway - cell viability counter screen (AID 1224844; calls by dose curve; note: nearly all actives have a fitted effect of over 50% in size)
Method in brief: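 HRE-bla ME-180 cells in medium with 0.5% dialyzed FBS were preincubated 5 hrs at 37C, exposed to compounds for 17 hrs, then viability was read as CellTiter-Glo luminescence after 30 min at room temperature, in the reporter wells.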
% is set by controls: 0 for no effect and ±100 for the full control effect.

Sequence of Thyrotropin receptor (Homo sapiens) (P16473 whole entry, looked up): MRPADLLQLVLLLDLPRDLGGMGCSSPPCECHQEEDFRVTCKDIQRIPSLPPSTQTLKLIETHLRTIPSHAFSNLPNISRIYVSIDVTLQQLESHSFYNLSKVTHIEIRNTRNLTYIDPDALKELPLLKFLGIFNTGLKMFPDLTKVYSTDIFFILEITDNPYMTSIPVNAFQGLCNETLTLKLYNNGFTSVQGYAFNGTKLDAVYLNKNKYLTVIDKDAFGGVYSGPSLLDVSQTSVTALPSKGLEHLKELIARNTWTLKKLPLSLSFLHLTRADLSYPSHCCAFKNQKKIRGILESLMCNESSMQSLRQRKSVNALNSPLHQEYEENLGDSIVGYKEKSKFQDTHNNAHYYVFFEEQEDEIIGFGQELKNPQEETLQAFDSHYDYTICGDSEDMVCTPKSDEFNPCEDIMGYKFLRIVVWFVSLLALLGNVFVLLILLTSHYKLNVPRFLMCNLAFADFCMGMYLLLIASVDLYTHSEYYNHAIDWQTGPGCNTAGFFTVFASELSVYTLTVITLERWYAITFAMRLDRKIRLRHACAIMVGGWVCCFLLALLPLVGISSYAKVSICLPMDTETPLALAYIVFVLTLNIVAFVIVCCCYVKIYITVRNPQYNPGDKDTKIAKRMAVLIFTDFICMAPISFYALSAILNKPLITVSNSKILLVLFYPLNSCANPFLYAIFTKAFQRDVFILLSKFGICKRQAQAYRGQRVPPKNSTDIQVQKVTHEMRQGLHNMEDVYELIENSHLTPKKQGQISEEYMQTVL

O=c1cc(O)c(Cl)c[nH]1
inactive: outcome [1] | outcome [2] | outcome [3] | outcome [4] | Potency [5] | outcome [6] | Potency [7] | outcome [8] | Potency [9] | Potency [10] | outcome [11] | max response [12] 4.88% | Potency [13]

Cc1cc(O)c2c(c1)C(=O)c1cccc(O)c1C2=O
inactive: outcome [1] | outcome [3] | Potency [5] | outcome [6] | Potency [7] | Potency [14] | Potency [9] | Potency [10] | outcome [11] | max response [12] 3.33% | Potency [13]

COCCOCCOCCOC
inactive: outcome [1] | outcome [15] | outcome [3] | outcome [4] | Potency [5] | outcome [6] | Potency [7] | outcome [8] | Potency [9] | Potency [10] | outcome [11] | max response [12] 2.64% | Potency [13]

Nc1ccnc(=O)[nH]1
inactive: outcome [1] | outcome [2] | outcome [3] | outcome [4] | Potency [5] | outcome [6] | Potency [7] | Potency [14] | outcome [8] | Potency [9] | Potency [10] | outcome [11] | max response [12] 4.83% | Potency [13]

CCCO
inactive: outcome [1] | outcome [15] | outcome [3] | outcome [4] | Potency [5] | outcome [6] | Potency [7] | Potency [14] | outcome [8] | Potency [9] | Potency [10] | outcome [11] | max response [12] 1.64% | Potency [13]

Cc1cc(C)cc([N+](=O)[O-])c1
inactive: outcome [1] | outcome [2] | outcome [3] | Potency [5] | outcome [6] | Potency [7] | Potency [14] | outcome [8] | Potency [9] | Potency [10] | outcome [11] | max response [12] -13.7%

CCC(CO)CO
inactive: outcome [1] | outcome [15] | outcome [3] | outcome [4] | outcome [6] | Potency [7] | Potency [14] | outcome [8] | Potency [9] | Potency [10] | outcome [11] | max response [12] -4.1% | Potency [13]

C[C@H]1O[C@H](O[C@H]2[C@H](O)[C@@H](O)[C@@H](O[C@H]3[C@H](O)[C@@H](O)[C@H](O)O[C@@H]3CO)O[C@@H]2CO)[C@H](O)[C@@H](O)[C@@H]1N[C@H]1C=C(CO)[C@@H](O)[C@H](O)[C@H]1O
inactive: outcome [1] | outcome [15] | outcome [3] | outcome [4] | Potency [5] | outcome [6] | Potency [7] | Potency [14] | outcome [8] | Potency [9] | Potency [10] | outcome [11] | max response [12] 6.78% | Potency [13]

CCCCC(CC)C(=O)OC(C)C (stereo not drawn)
inactive: outcome [1] | outcome [15] | outcome [3] | outcome [4] | Potency [5] | outcome [6] | Potency [7] | outcome [8] | Potency [9] | Potency [10] | outcome [11] | max response [12] 3.8%

CCCCCC1Nc2cc(C(F)(F)F)c(S(N)(=O)=O)cc2S(=O)(=O)N1 (stereo not drawn)
inactive: outcome [1] | outcome [2] | outcome [3] | outcome [4] | Potency [5] | outcome [6] | Potency [7] | Potency [14] | outcome [8] | Potency [9] | Potency [10] | max response [12] -1.2% | Potency [13]

CC(C)CCO
inactive: outcome [1] | outcome [2] | outcome [3] | Potency [5] | Potency [7] | outcome [8] | Potency [9] | Potency [10] | max response [12] 3.55% | Potency [13]

O=C1CC[C@H](C(=O)N2CCCCC2)N1
inactive: outcome [1] | outcome [2] | outcome [3] | outcome [4] | Potency [5] | outcome [6] | Potency [7] | Potency [14] | outcome [8] | Potency [9] | Potency [10] | outcome [11] | max response [12] -2.81% | Potency [13]

COc1ccc(/C=N/NC(=O)c2ccncc2)cc1OC
inactive: outcome [1] | outcome [2] | outcome [3] | outcome [4] | Potency [5] | outcome [6] | Potency [7] | Potency [14] | outcome [8] | Potency [9] | Potency [10] | outcome [11] | max response [12] -6.3% | Potency [13]

NS(=O)(=O)c1ccc(Cl)c(S(N)(=O)=O)c1
inactive: outcome [1] | outcome [2] | outcome [3] | outcome [4] | Potency [5] | outcome [6] | Potency [7] | Potency [14] | outcome [8] | Potency [9] | Potency [10] | outcome [11] | max response [12] 13.4% | Potency [13]

SCCSCCS
inactive: outcome [1] | outcome [2] | outcome [3] | outcome [4] | outcome [6] | Potency [7] | Potency [14] | outcome [8] | Potency [9] | Potency [10] | outcome [11] | max response [12] -1.15% | Potency [13]

O=C1OC(=O)c2ccccc21
inactive: outcome [1] | outcome [2] | outcome [3] | Potency [5] | outcome [6] | Potency [7] | Potency [14] | Potency [9] | Potency [10] | outcome [11] | max response [12] -12.4% | Potency [13]

O=S(=O)(O)CCO
inactive: outcome [1] | outcome [2] | outcome [3] | outcome [4] | Potency [5] | outcome [6] | Potency [7] | outcome [8] | Potency [9] | Potency [10] | max response [12] -10.5% | Potency [13]
